Reference: PubChem BioAssay (Tox21)
Activity calls are given as the source filed them. Calls come from the whole dose curve.

biological target: Gonadotropin-releasing hormone receptor (Homo sapiens) (UniProt P30968); assay: Human gonadotropin-releasing hormone receptor (GnRHR) small molecule agonists, calcium flux assay in GnRHR-HEK293 cells (AID 1920063); details: calcium flux fluorescence, agonist mode; series mostly up to 57.6 µM; activity change: at the top concentration; note: nearly all actives have a fitted effect of over 35% in size
Excerpt: National Center for Advancing Translational Sciences [NCATS]
Division of Preclinical Innovation [DPI]
U.S. Environmental Protection Agency [EPA]
National Institutes of Environmental Health Sciences [NIEHS]
National Toxicology Program [NTP]
U.S. Food and Drug Administration [FDA]
Gonadotropin-releasing hormone receptor (GnRHR) is a G-protein-coupled receptor (GPCR) and acts (through phospholipase C) to increase intracellular inositol trisphosphate and then release intracellular calcium stores. Cell-based GnRHR-Hek293 calcium influx assay is using HEK293 cells that have been genetically engineered to express the human GnRHR, which activity can be measured by calcium signaling. A compound/drug can activate (agonist) GnRHR that can be monitored by levels of intracellular calcium.
GnRHR-HEK293 cells developed by Codex Corp contain human GnRHR reporter gene, which was stably integrated into HEK 293 cells. The compound activation can be detected by fluorescence intensity via calcium flux assay. This cell line has been used to screen the Tox21 10K compound library to identify GnRHR agonists.
GnRHR-Hek293 cells were dispensed at 1500cells/4uL/well in 1536-well black wall/clear bottom plates using a multidrop dispenser. After the assay plates were incubated at a 37 C/5% CO2 incubator for 18 hours, 4 uL of Calcium Dye Solution was added to each well. The plates were incubated at 37 C for 1 hour. For agonist mode, 23 nL of compounds dissolved in DMSO, positive controls or DMSO only was transferred to the assay plate by a pin tool station. The fluorescence intensity in the plates was measured using FDSS 7000EX kinetic plate reader with a filter set of Ex/Em=480/540 for 3 min at 1 sec intervals. Each test compound was measured at 15 concentrations and in triplicates.
% is set by controls: 0 for no effect and ±100 for the full control effect; potency is the fitted concentration of half-maximal effect.

Chain of Gonadotropin-releasing hormone receptor (Homo sapiens) (P30968 whole entry, looked up): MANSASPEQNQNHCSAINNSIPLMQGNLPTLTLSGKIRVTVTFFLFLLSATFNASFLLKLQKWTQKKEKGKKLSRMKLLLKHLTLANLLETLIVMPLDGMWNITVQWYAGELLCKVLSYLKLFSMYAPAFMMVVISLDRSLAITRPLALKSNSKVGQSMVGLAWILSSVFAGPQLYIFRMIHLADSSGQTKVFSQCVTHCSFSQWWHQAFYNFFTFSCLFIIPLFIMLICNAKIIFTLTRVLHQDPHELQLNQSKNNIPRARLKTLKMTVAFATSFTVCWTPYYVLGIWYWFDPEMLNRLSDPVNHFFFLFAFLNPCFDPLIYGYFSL

SMILES	activity change	Potency
COC(=O)c1nc(Cl)c(Cl)nc1N	-1.41% [at 26.4 µM, hits give high values] (inactive)	
CN(C)c1ccc(SC#N)cc1	-0.841% (inactive)	
CC(C)(C)c1ccc(OC(=O)c2ccccc2O)cc1	0.179% (inactive)	
COc1ccc(OC(F)(F)F)cc1CN[C@H]1CCCN[C@H]1c1ccccc1	19.3% (inactive)	
C1C2OC2C2C1C1CC2C2OC12 (stereo not given)	2.04% (inactive)	
OCCN1CCN(CC/C=C2/c3ccccc3Sc3ccc(C(F)(F)F)cc32)CC1	17.4% [at 26.4 µM, hits give high values] (inactive)	
CC(CCO)CCCC(C)(C)O (stereo not given)	-0.314% (inactive)	
C=C(C)[C@@H]1CC=C(C)C(=O)C1	-0.291% (inactive)	
Cc1ccc(S(=O)(=O)C(I)I)cc1		38.9 µM (active)
FC1(F)C(F)(F)C(F)(F)C2(F)C(F)(F)C(F)(F)C(F)(F)C(F)(F)C2(F)C1(F)F (stereo not given)	-1.85% [at 26.4 µM, hits give high values] (inactive)	
CCOC(=O)c1nc(C(Cl)(Cl)Cl)n(-c2ccc(Cl)cc2Cl)n1	-2.02% (inactive)	
CC(=O)c1ccc2c(c1)[C@H](NC(=O)c1ccc(F)cc1)[C@@H](O)C(C)(C)O2	-0.707% (inactive)	
CC(C)(Cc1c[nH]c2ccccc12)NCC(O)COc1ccccc1C#N (stereo not given)	2.74% [at 26.4 µM, hits give high values] (inactive)	
CCCCCCCCCCC=O	-2.18% (inactive)	
O=C(NO)C1(NS(=O)(=O)c2ccc(Oc3ccc(F)cc3)cc2)CCOCC1	-0.594% (inactive)	
CCCC(=O)OC[C@@H](OC(=O)CCC)[C@@H](OC(=O)CCC)[C@H](Cn1c2nc(=O)[nH]c(=O)c-2nc2cc(C)c(C)cc21)OC(=O)CCC		7.56 µM (active)
Cc1cc2nc(N)sc2cc1C	2.37% (inactive)	
CC1(C)SC(C)(C)SC(C)(C)S1	0.342% (inactive)	
O=C(O)COc1nn(Cc2ccccc2)c2ccccc12	-1.73% [at 26.4 µM, hits give high values] (inactive)	
Cc1cc(-c2ccc(N=Nc3cc(S(=O)(=O)O)c4ccccc4c3N)c(C)c2)ccc1N=Nc1cc(S(=O)(=O)O)c2ccccc2c1N	0.816% (inactive)	

SMILES	activity change	Potency
CN(C)CCOC(c1ccccc1)c1ccc(Br)cc1 (stereo not given)	7.46% [at 26.4 µM, hits give high values] (inactive)	
CCCCOC(=O)CCC(C)=O	0.636% (inactive)	
COc1ccc(/C=N/NC(=O)c2ccncc2)cc1OC	0.712% [at 26.4 µM, hits give high values] (inactive)	
O=C(Nc1ccc(Cl)cc1)Nc1ccc(Cl)c(C(F)(F)F)c1	4.41% [at 26.4 µM, hits give high values] (inactive)	
C[N+]1(C)CCC(OC(=O)C(O)(c2ccccc2)C2CCCC2)C1 (stereo not given)	-1.6% [at 26.4 µM, hits give high values] (inactive)	
CCOC(=O)Nc1ccc2c(c1)N(C(=O)CCN1CCOCC1)c1ccccc1S2	1.51% [at 26.4 µM, hits give high values] (inactive)	
O=C(O)O	1.69% [at 5.22 µM, hits give high values] (inactive)	
CN(C)c1ccc(O)c2c1C[C@H]1C[C@H]3[C@H](N(C)C)C(=O)C(C(N)=O)=C(O)[C@@]3(O)C(=O)C1=C2O		inactive
O=C1Nc2ccc([N+](=O)[O-])cc2C1=O	0.441% (inactive)	
O=C(O)CCCCCCCCCC(=O)O	0.332% (inactive)	
COc1ccc2c(c1)c(CC(=O)OC/C=C(\C)CC/C=C(\C)CCC=C(C)C)c(C)n2C(=O)c1ccc(Cl)cc1	-0.745% [at 26.4 µM, hits give high values] (inactive)	
C=CC(C)(CCC=C(C)C)OC(=O)/C=C/c1ccccc1 (stereo not given)	-0.0553% (inactive)	
Cc1nc2sccn2c(=O)c1CCN1CCC(=C(c2ccc(F)cc2)c2ccc(F)cc2)CC1	-0.166% [at 26.4 µM, hits give high values] (inactive)	
O=S1(=O)CCCC1	-1.57% (inactive)	
CN(C)C(=O)NC1(c2ccccc2)CCN(CC[C@@]2(c3ccc(F)c(F)c3)CN(C(=O)c3ccccc3)CCO2)CC1	-0.169% (inactive)	
CCCCC/C=C\C=C\C(=O)OCC	1.37% (inactive)	
C=CCCCCCCC=C	0.461% (inactive)	
CO[Si](C)(OC)OC	-0.688% (inactive)	
Oc1cc2c(cc1O)[C@H]1c3ccc(O)c(O)c3OC[C@@]1(O)C2	2.01% (inactive)	
N#CCCCC(C#N)CCC#N (stereo not given)	0.737% (inactive)	
